# Data published in PubChem BioAssay (EPA / NIEHS).
# Inconclusive results are not listed. The source made the active and inactive calls. Rule for the calls, unless noted: active = hit-call score of the fitted dose curve at least 0.9, where 1 is the maximum; inconclusive = response in the unintended direction; inactive = score below 0.9.
# Columns and labels:
# [1] = CEETOX_H295R_CORTIC_noMTC: CeeTox H295R High-throughput Steroidogenesis Assay for Corticosterone (CORTIC), maximum tolerated concentration (MTC) filtered results only (AID 2283917; active = hit-call score of the fitted dose curve at least 0.9, where 1 is the maximum; inactive = score below 0.9); conditions: actives raise or lower the signal
# Outline: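 Human adrenal H295R cells were prestimulated 48 h with 10 uM forskolin, then exposed 48 h to chemical in 0.1% DMSO. Medium corticosterone was MTBE-extracted and quantified by HPLC-MS/MS; bidirectional fits versus DMSO, concentrations not MTC-filtered.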
# [2] = CEETOX_H295R_DOC_noMTC: CeeTox H295R High-throughput Steroidogenesis Assay for DOC, maximum tolerated concentration (MTC) filtered results only (AID 2283918; active = hit-call score of the fitted dose curve at least 0.9, where 1 is the maximum; inactive = score below 0.9); conditions: actives raise or lower the signal
# Outline: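 11-Deoxycorticosterone secreted by human adrenal H295R cells quantified by HPLC-MS/MS after 48 h chemical exposure (0.1% DMSO), following 48 h 10 uM forskolin prestimulation. Concentrations not filtered by MTT-derived MTC; bidirectional fitting.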
# [3] = CEETOX_H295R_TESTO_noMTC: CeeTox H295R High-throughput Steroidogenesis Assay for Testosterone (TESTO), maximum tolerated concentration (MTC) filtered results only (AID 2283924; active = hit-call score of the fitted dose curve at least 0.9, where 1 is the maximum; inactive = score below 0.9); conditions: actives raise or lower the signal
# Outline: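 Medium testosterone, measured by HPLC-MS/MS after liquid-liquid extraction, was fitted in both directions relative to DMSO without MTC filtering. Adrenal H295R cells received 48 h chemical exposure (0.1% DMSO final) after 48 h forskolin (10 uM) prestimulation; viability by MTT.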
# [4] = CEETOX_H295R_ESTRADIOL_noMTC: CeeTox H295R High-throughput Steroidogenesis Assay for Estradiol, maximum tolerated concentration (MTC) filtered results only (AID 2283919; active = hit-call score of the fitted dose curve at least 0.9, where 1 is the maximum; inactive = score below 0.9); conditions: actives raise or lower the signal
# Outline: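 Readout: dansyl-derivatized estradiol quantified by LC-MS/MS in medium from H295R cells dosed 48 h (0.1% DMSO) following 48 h forskolin (10 uM) prestimulation. Gain or loss of signal fitted against DMSO; no MTC filtering applied.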
# [5] = CEETOX_H295R_ESTRONE_noMTC: CeeTox H295R High-throughput Steroidogenesis Assay for Estrone, maximum tolerated concentration (MTC) filtered results only (AID 2283921; active = hit-call score of the fitted dose curve at least 0.9, where 1 is the maximum; inactive = score below 0.9); conditions: actives raise or lower the signal
# Outline: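 Estrone in spent medium, quantified by tandem MS following dansyl chloride derivatization, after 48 h chemical exposure (0.1% DMSO) of forskolin-prestimulated (10 uM, 48 h) H295R cells; concentrations not MTC-filtered, bidirectional fit against DMSO.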
# [6] = target: PGR (gene 5241) (UniProt P06401); assay: TOX21_PR_BLA_Followup_Antagonist_ratio: Tox21 HEK293 Progesterone Receptor (PR) Antagonism Beta-lactamase Follow-Up Assay, Ratio (AID 2283934)
# Outline: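 Read-out: blue/green beta-lactamase FRET ratio (cleaved ch2 over uncleaved ch1), fitted relative to DMSO baseline. Cells: PR-UAS-bla HEK293T, GAL4-UAS reporter, stimulated with 1 nM R5020 final; 16 hr compound exposure, 37C.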
# [7] = TOX21_PR_BLA_Followup_Agonist_viability: Viability Assessment in the Tox21 HEK293 Progesterone Receptor (PR) Agonism Beta-lactamase Follow-Up Assay (AID 2283935);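 note: signal loss means lower viability so actives are cytotoxic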
# Experimental: TOX21_PR_BLA_Followup is a secondary assay for specificity for the TOX21_PR_BLA_Agonist assay. To differentiate true PR agonists from cytotoxic substances, this follow up assay is multiplexed with a cell viability assay. The compounds were also tested for auto fluorescence that may interfere with the biological target readout resulting in potential false positives and/or negatives. To identify the compounds that stimulate PR signaling, a PR-UAS-bla GripTite cell line i.e. PR-UAS-bla HEK293T (Invitrogen, Carlsbad, CA, USA) containing a beta-lactamase reporter gene under the control of an UAS response element was used to screen Tox21 10K compound library. The cytotoxicity of the Tox21 compound library against the PR-bla cell line was tested in parallel by measuring the cell viability using CellTiter-Glo assay in the same wells. TOX21_PR_BLA_Followup_Agonist_viability is a component of the TOX21_PR_BLA_Followup_Agonist assay. This component measures cell viability using the CellTiter-Glo Luciferase-coupled ATP quantitation.TOX21_PR_BLA_Followup_Agonist_viability used a type of viability reporter where loss-of-signal activity can be used to understand changes in the cell viability. Furthermore, this assay endpoint can be referred to as a secondary readout, because this assay has produced multiple assay endpoints where this one serves a viability function. […]
# [8] = TOX21_PR_BLA_Followup_Antagonist_viability: Viability Assessment in the Tox21 HEK293 Progesterone Receptor (PR) Antagonism Beta-lactamase Follow-Up Assay (AID 2283936);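 note: cells exposed to compound with R5020 agonist for 16 h; hits lower the luminescence signal meaning cytotoxicity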
# Outline: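 PR-UAS-bla HEK293T cells in medium with 2% charcoal-stripped FBS were treated with compounds plus R5020 for 16 hr at 37C. After the beta-lactamase read, CellTiter-Glo was added to the same wells and luminescence read after 30 min at room temperature.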
# [9] = target: PGR (gene 5241) (UniProt P06401); assay: TOX21_PR_LUC_Followup_Antagonist: Tox21 HEK293 Progesterone Receptor (PR) Antagonism Luciferase Follow-Up Assay (AID 2283938);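 note: curve fitted upward as signal gain over DMSO baseline despite antagonist label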
# Outline: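 Luminescence from ONE-Glo was measured 30 min after reagent addition, following 16 h exposure of HEK293-PR-A-luc cells (3,000/well, plated 5 h earlier) to DMSO-dissolved compounds at 37C; DMSO served as baseline.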
# Sequence of PGR (gene 5241) (P06401 whole entry, looked up, the tested form may be a part): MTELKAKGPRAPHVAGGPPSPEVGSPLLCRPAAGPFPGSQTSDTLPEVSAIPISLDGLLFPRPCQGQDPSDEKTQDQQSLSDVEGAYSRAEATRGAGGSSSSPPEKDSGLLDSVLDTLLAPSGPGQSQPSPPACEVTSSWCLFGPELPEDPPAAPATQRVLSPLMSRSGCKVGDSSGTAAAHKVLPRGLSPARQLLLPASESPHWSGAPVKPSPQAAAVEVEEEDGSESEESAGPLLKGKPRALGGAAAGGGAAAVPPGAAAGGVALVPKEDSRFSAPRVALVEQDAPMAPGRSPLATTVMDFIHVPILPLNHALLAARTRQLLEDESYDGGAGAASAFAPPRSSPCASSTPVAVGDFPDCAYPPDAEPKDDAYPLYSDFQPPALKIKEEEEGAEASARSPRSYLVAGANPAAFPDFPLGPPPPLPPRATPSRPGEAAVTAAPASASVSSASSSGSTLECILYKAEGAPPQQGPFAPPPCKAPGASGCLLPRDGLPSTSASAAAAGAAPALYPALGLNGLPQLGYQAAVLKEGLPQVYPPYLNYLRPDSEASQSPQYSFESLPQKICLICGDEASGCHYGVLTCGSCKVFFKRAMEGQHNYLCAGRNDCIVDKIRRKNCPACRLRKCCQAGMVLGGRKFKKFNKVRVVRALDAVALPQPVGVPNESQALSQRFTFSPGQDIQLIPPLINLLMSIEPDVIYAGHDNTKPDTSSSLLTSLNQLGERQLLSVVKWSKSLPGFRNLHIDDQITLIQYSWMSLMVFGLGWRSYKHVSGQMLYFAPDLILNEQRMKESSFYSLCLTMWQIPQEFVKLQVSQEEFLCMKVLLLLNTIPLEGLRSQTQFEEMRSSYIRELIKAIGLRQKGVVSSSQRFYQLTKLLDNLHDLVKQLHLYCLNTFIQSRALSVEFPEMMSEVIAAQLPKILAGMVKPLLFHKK
smiles,measurement,setting,value
CCCCCCCOC(=O)c1ccccc1C(=O)OCCCCCCC,outcome,[1],inactive
same,outcome,[2],inactive
same,outcome,[3],inactive
CC(C)OC(=O)c1ccccc1C(=O)OC(C)C,outcome,[1],inactive
same,outcome,[2],inactive
COC(=O)C1CCC(C(=O)OC)CC1 (stereo not given),outcome,[4],inactive
same,outcome,[5],inactive
C#C[C@]1(O)CC[C@H]2[C@@H]3CCc4cc(OC)ccc4[C@H]3CC[C@@]21C,outcome,[6],inactive
same,outcome,[7],inactive
same,outcome,[8],inactive
same,outcome,[9],inactive
C(=C(c1ccccc1)c1ccccc1)c1ccccc1,AC50,[6],30.7 µM (active)
same,outcome,[7],inactive
same,outcome,[8],inactive
same,AC50,[9],32.3 µM (active)
